# The whole screen tested about 310,000 compounds, of which about 14,000 (4.5%) showed an effect of 50% or more. Effects have a minus sign here. This is one part of a sample in which strong results are shown more often than they occur.
# Biological target: human ether-à-go-go-related gene (hERG) potassium channel (human, UniProt Q12809)
# Test: primary screen, population patch clamp on CHO cells stably expressing hERG; higher = less effect of the substance
# 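Also: peak tail current of the secondary pulse compared with the same well before compound.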
# Sequence of human ether-à-go-go-related gene (hERG) potassium channel (Q12809 whole entry, looked up): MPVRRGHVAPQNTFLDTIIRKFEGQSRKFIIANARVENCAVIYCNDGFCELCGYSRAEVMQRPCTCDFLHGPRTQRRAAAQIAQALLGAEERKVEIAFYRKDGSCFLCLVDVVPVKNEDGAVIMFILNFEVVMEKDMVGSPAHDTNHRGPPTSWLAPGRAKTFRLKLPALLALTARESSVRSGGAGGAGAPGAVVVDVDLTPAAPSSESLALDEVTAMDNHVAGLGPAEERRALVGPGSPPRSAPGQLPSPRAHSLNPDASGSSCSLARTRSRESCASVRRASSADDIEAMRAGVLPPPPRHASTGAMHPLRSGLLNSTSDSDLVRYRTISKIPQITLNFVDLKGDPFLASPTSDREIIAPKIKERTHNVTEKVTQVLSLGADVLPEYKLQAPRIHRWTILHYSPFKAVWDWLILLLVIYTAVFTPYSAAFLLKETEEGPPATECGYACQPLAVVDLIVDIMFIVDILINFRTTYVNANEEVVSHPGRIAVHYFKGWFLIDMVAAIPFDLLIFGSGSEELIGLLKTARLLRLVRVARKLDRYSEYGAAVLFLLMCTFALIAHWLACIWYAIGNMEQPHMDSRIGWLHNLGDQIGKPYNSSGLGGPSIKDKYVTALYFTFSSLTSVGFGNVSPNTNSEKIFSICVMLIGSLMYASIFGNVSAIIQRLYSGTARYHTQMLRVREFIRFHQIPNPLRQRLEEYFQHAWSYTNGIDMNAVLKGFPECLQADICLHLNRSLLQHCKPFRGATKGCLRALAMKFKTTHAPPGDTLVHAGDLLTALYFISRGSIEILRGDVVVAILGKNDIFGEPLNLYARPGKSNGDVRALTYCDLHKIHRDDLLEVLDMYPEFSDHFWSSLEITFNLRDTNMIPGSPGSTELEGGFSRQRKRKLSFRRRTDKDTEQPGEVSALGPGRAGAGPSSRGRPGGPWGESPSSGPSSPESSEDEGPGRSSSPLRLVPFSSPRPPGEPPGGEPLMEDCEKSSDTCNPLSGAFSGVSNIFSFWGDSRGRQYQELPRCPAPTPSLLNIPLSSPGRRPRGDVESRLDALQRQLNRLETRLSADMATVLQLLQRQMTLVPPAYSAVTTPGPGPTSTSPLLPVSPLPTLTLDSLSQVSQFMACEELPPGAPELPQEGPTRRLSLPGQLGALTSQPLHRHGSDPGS
row,Structure (SMILES),"hERG current change (%, negative = inhibition) at 10uM"
1,CC(=O)N1c2ccc(S(=O)(=O)N3CCCC(C(=O)NCc4ccccc4)C3)cc2CC1C (stereo not drawn),13.7%
2,COc1ccc(NC(=O)CN2CCN(Cc3ccc4c(c3)OCO4)CC2)cc1OC.O=C(O)C(=O)O,-17.4%
3,O=C(OCCN1CCN(C2=NS(=O)(=O)c3ccccc32)CC1)c1cccc(Br)c1,-68.6%
4,O=C1N(Cc2cccnc2)C[C@@H]2C[C@@H](c3cccc(Oc4ccccc4)c3)N3CCC[C@@]123,-59.4%
5,O=C(NCc1ccco1)c1cccc(Nc2nc3ccc(Br)cc3[nH]2)c1,-11.2%
6,OC1(c2ccc(Cl)cc2)CCN(Cc2cn[nH]c2-c2ccccc2)CC1,-77.7%
7,CCSc1nnc(N2C(=O)CC(c3ccsc3)C3=C2CC(C)(C)CC3=O)s1 (stereo not drawn),-6.24%
8,CCC1=C(OC(=O)N(CC)CC)N2C(=O)OC(=NCc3ccccc3)[C@]2(C)[C@H]2C1=CC[C@H]1C(=O)NC(=O)[C@H]12,-6.14%
9,OCCC1CN(Cc2ccc(C(F)(F)F)cc2)CCN1Cc1ccccc1 (stereo not drawn),-56.8%
10,CCn1c(Cc2ccccc2)nnc1SCC(=O)Nc1ccc(S(N)(=O)=O)cc1,2.13%
11,COc1ccc2[nH]c3c(=O)n(CCCCC(=O)NCCC(C)C)c(=S)[nH]c3c2c1,16.3%
12,CCCCN(C)CCNC(=O)CN1C(=O)CSc2ccc(S(=O)(=O)N3CCCCC3)cc21,-50.6%
13,CNCC(O)COc1ccccc1 (stereo not drawn),-5.69%
14,COc1cccc(CC(=O)OC(C)C(=O)Nc2ccc(Cl)cn2)c1 (stereo not drawn),-23.9%
15,Cc1ccc2cc(C#N)c(N3CCCN(C(=O)c4cnccn4)CC3)nc2c1,-42.4%
16,COc1ccccc1CN=c1c([N+](=O)[O-])nn(-c2ccc3c(c2)OCCO3)n1O,-7.21%
17,COc1cc(OC)cc(C(=O)N[C@H](C(=O)Nc2cccc(S(=O)(=O)N3CCCC3)c2)C(C)C)c1,2.47%
18,OCC1(CCCc2ccccc2)CCN(Cc2cc(F)ccc2F)CC1,-69.5%
19,C=CCn1cccc(C(=O)Nc2cc(OC)ccc2OC)c1=O,1.46%
20,N#CCCn1cc(C=C2C(=O)NC(=O)NC2=O)c(-c2ccccc2)n1,25.2%
21,COc1cccc2cc(C(=O)NCc3ccco3)c(=O)oc12,2.32%
22,Cn1c(SCCOc2ccc(F)cc2)nnc1-c1ccncc1,-44.4%

row,Structure (SMILES),"hERG current change (%, negative = inhibition) at 10uM"
1,CC(=O)c1ccc(S(=O)(=O)N2CCCC(N(C)CCc3ccccc3)C2)cc1 (stereo not drawn),-81.2%
2,CCOC(=O)C1(CCOc2ccccc2)CCN(Cc2cnc(C)s2)CC1,-62.4%
3,COc1ccc(C)cc1NC(=O)CN1CCN(S(=O)(=O)c2ccc(F)cc2)CC1,7.19%
4,COCCN(C(=O)CNC(=O)c1ccco1)C(C(=O)NC1CCCCC1)c1cccnc1 (stereo not drawn),20.1%
5,COc1ccc(C(=O)N/C(=C\c2ccccc2)C(=O)Nc2ccccc2C(=O)O)cc1,11.3%
6,O=c1c2[nH]c3ccc(F)cc3c2ncn1CCCn1ccnc1,-61.1%
7,O=C(CCc1ccccc1)N1CCN(c2ccc(F)cc2)CC1,-23%
8,CCOc1ccc(C(=O)CCC(=O)N(CC)CC(=O)NCc2cccs2)cc1,-19.9%
9,CC(C)CCC(O)(c1ccccc1)C(CN1CCOCC1)c1ccccc1.Cl (stereo not drawn),-1.36%
10,O=C(Nc1ccccn1)C1CCCN(c2ncnc3c2nc2n3CCCCC2)C1 (stereo not drawn),-34.8%
11,O=C(Nc1cccc(C(=O)N2CCN(Cc3ccccc3)CC2)c1)c1ccccc1,-16.7%
12,COc1ccc(CN2CCN(C(=O)c3ccc(F)cc3)CC2)c(OC)c1.O=C(O)C(=O)O,-44.3%
13,CCn1c(C(=O)NCCCN2CCc3ccccc3C2)cc2sccc21,-64%
14,COc1ccc(OC)c(/C=N\NC(=O)c2ccc(COc3ccc(C)cc3[N+](=O)[O-])o2)c1,16.2%
15,Cc1cc(C)c(S(=O)(=O)c2cc(F)ccc2C)c(=O)[nH]1,18.1%
16,CN(C(=O)COC(=O)c1nc(Cl)ccc1Cl)c1ccccc1,17.6%
17,Cc1ccccc1NC(=O)N1CCN(c2ncccn2)CC1,4.15%
18,O=C1CCCC(O)=C1N=Nc1c(Cl)cc(Cl)cc1Cl,7.14%
19,NC(=O)CSc1oc(-c2cccs2)nc1S(=O)(=O)c1ccccc1,-15.5%
20,CCOc1ccc(OCCC(=O)OCC(=O)c2c(N)n(C)c(=O)n(C)c2=O)cc1,-23%
21,Cc1nc(Sc2nnnn2-c2ccccc2)c(C#N)c(C)c1C,-21.3%
22,OCCC1CN(Cc2cccn2-c2nccs2)CCN1C1CCCCC1 (stereo not drawn),-37.8%

row,Structure (SMILES),"hERG current change (%, negative = inhibition) at 10uM"
1,COc1ccc(CCNC(=O)CSCc2ccc([N+](=O)[O-])cc2)cc1,-44.8%
2,CC(C)(Oc1ccc(Cl)cc1)C(=O)NCCN1C(=O)S/C(=C/c2cccnc2)C1=O,-62.9%
3,CCN(CC)CCOC(=O)C(Cc1ccco1)Cc1cccc2ccccc12.O=C(O)C(=O)O (stereo not drawn),-76.8%
4,O=C(CCNS(=O)(=O)/C=C/c1ccccc1)NCCc1c[nH]c2ccccc12,3.88%
5,COc1ccccc1C(=O)NCCSCc1ccccc1Cl,-15.4%
6,S=C(NCc1ccc(Cl)c(Cl)c1)Nc1ccc2c(c1)OCO2,-6.19%
7,CCn1ccnc1CN(C)C(=O)c1ccc(OC2CCN(CCc3ccccc3)CC2)cc1,-24.8%
8,CC(=O)N1c2ccc(S(=O)(=O)N3CCC(C(=O)Nc4cc(C)cc(C)c4)CC3)cc2CC1C (stereo not drawn),2%
9,O=C(Nc1cccc(S(=O)(=O)N2CCOCC2)c1)c1ccc(N2CCCC2=O)cc1,8.25%
10,CCOC(=O)c1cn(CC(=O)Nc2ccc(OC)cc2OC)nn1,9.07%
11,COc1ccc(C(=O)C2CCCN(C3CSCCSC3)C2)c(C)c1 (stereo not drawn),-13%
12,CCN1C(=O)/C(=C/c2ccc(OC)c(OC)c2)N=C1SCC(=O)NCc1ccco1,-15.1%
13,O=C(OCC(=O)N1CCCc2ccccc21)c1cc(Br)ccc1O,12.4%
14,Cc1oc(-c2ccccc2F)nc1CN1CCC(C(=O)NC2CC2)CC1,-34.3%
15,O=C(NCCN1CCOCC1)c1ccc(CS(=O)(=O)c2ccc(Cl)cc2)o1,-4.24%
16,CCOC(=O)c1c(CN2CCN(c3ccccc3)CC2)oc2cc(Br)c(O)cc12.Cl,14.3%
17,CN1CCC(=O)N([C@H](CSc2ccc(Br)cc2)Cc2ccccc2)CC1,-64.8%
18,Cc1cc(S(=O)(=O)N2CCCC(N(C)CCc3ccccn3)C2)c(C)s1 (stereo not drawn),-46.6%
19,CC(C)(C)NC(=O)CN(Cc1cccs1)C(=O)C1COc2ccccc2O1 (stereo not drawn),-14.7%
20,CCc1cccc(CC)c1NC(=O)/C(C#N)=C/c1ccccc1C(F)(F)F,21.4%
21,COc1ccc(C(CNC(=O)c2cccc(S(=O)(=O)Nc3ccccc3OC)c2)N2CCCC2)cc1 (stereo not drawn),-56.6%
22,O=C(O)c1ccc(NS(=O)(=O)c2cc(C(=O)O)ccc2Br)cc1,17%

row,Structure (SMILES),"hERG current change (%, negative = inhibition) at 10uM"
1,COc1ccc(NC(=O)c2csc3c2CCCCC3)c(OC)c1,-6.93%
2,Cc1cccn2c(=O)c3cc(S(=O)(=O)c4ccc(Br)cc4)c(=N)n(C4CCCCC4)c3nc12,18.6%
3,Cc1cccn2c(=O)nc(SCC(=O)N3CC(C)OC(C)C3)nc12 (stereo not drawn),1.96%
4,CCOC(=O)C1=C(c2cccc(Oc3ccccc3)c2)NC(=S)NC1C (stereo not drawn),-15.8%
5,Cc1ccc(C2=NN3C(C(=O)c4ccccc4)Oc4ccccc4C3C2)cc1 (stereo not drawn),0.487%
6,CCCc1nc(SCC(=O)NCc2ccco2)c2c(=O)n(C)c(=O)n(C)c2n1,0.943%
7,CCOc1ccc(S(=O)(=O)N2CCCCC2)cc1NC(=O)CN1C(=O)NC(C)(c2ccccc2)C1=O (stereo not drawn),-35.5%
8,CCn1c(SCc2ccccc2)nnc1-c1ccc(S(=O)(=O)N2CCCCC2)cc1,-36.2%
9,OCCCNc1nc(-c2ccc(Cl)cc2)nnc1-c1ccccc1,-40%
10,CN(CC1CCN(CCc2cccc(C(F)(F)F)c2)CC1)C(=O)c1ccc(F)cc1F,-69.9%
11,COc1cccc(CN2CCN(C(=O)c3cccc4ccccc34)CC2)c1.O=C(O)C(=O)O,-12%
12,CN1CCc2c1nc1ccccc1c2N.O=C(O)c1cc([N+](=O)[O-])ccc1Cl,-9.41%
13,COc1ccccc1NC(=O)N(Cc1ccco1)Cc1cc2cc(C)cc(C)c2[nH]c1=O,-2.39%
14,COCCNC(=O)c1cc2ncc(Br)cn2n1,5.41%
15,CC(=O)Nc1ccc(N(C(=O)CNC(=O)c2ccco2)C(C(=O)NC2CCCC2)c2ccco2)cc1 (stereo not drawn),3.72%
16,CCc1nc(SCC(=O)N2CCC(C)CC2)c2c(=O)n(C)c(=O)n(C)c2n1,-11.6%
17,Cc1ccc(C(=O)Nc2ccccc2C(=O)O)cc1S(=O)(=O)NCc1ccccc1,9.8%
18,CCOC(=O)CN(C(=O)COc1nc(-c2ccccc2)cc(C)c1C#N)c1ccc(F)cc1,1.18%
19,O=C(N/N=C/c1cccc([N+](=O)[O-])c1)C1CC(=O)N(c2ccc(F)cc2)C1 (stereo not drawn),-65.8%
20,O=C(CCc1ccccc1)N1CCN(c2ccc([N+](=O)[O-])cc2)CC1,-73.1%
21,CCSc1ccccc1C(=O)N1CCN(c2ccc([N+](=O)[O-])cc2)CC1,-79.4%

# Source: publication PMC4336329 (PLoS ONE, 2015)
